Laboratory results published in ChEMBL document CHEMBL3988442, “University of Dundee, Small-Polar-MMV Screening Library” (2021).
In all, about 48,000 compounds went through this assay and about 13,000 (27%) showed an effect of 50% or more. Some of the results follow.

Each compound was assayed on Wolbachia pipientis (assay: Anti-Wolbachia Cell-Based Screen). Conditions: 5 µM.
Format: functional
Set-up: scale not given: in the data most compounds retested in dose-response had high values

In order of rising “Percent Effect” value:
1. COC(=O)NCC(=O)N1CCCCC1c1nc2cc(F)ccc2[nH]1 (centres undefined)  -29.13%
2. O=c1[nH]c(-c2ccccc2F)nc2c1CCNC2  -26.1%
3. Cc1ccc(-c2nc(C(=O)N(C)CC(=O)N(C)C)cs2)c(C)c1  -25.77%
4. Cc1cc(=O)c(C(=O)N2CCCCC2c2ccc(F)cc2)c[nH]1 (centres undefined)  -20.91%
5. O=C1CCC2(CCN(Cc3ccc(F)cc3Cl)CC2)CN1CCO  -18.28%
6. Cc1ccc(-c2n[nH]cc2CNCC2CCc3nnc(C)n3C2)cc1 (centres undefined)  -17.97%
7. CC(C)N(C)[C@@H]1CCN(Cc2nccs2)[C@H]1Cc1ccncc1.O=C(O)C(F)(F)F.O=C(O)C(F)(F)F.O=C(O)C(F)(F)F  -17.48%
8. COc1ccc(NC(=O)c2ccc(-n3ncc(C#N)c3N)cc2)cn1  -17.39%
9. Cc1nc2c(C#N)cnn2c(C)c1CCC(=O)N(C)C1CC1  -17.24%
10. Cc1cnc(NC(=O)c2ccc(-n3ncc(C#N)c3N)cc2)s1  -16.88%
11. CSC(CNS(N)(=O)=O)c1cccc(Cl)c1 (centres undefined)  -15.56%
12. CC(C)CCN(C(=O)c1cccc(NC(N)=O)c1)C1CC1  -12.61%
13. Cc1nc(CN2CCC(C(=O)N(C)C3CCC(C)CC3)CC2)cs1 (centres undefined)  -8.684%
14. CN(C)C(=O)c1csc(-c2ccoc2)n1  -7.541%
15. CCOCc1ccc(NC(=O)NC2CCCn3nc(CC)nc32)cc1 (centres undefined)  -7.286%
16. CCCC1SCCN1C(=O)c1ccc(-n2ncc(C#N)c2N)cc1 (centres undefined)  -7.11%
17. Cc1c(O)oc(-c2ccc(Br)cc2)nc1=O  -7.091%
18. CCN(Cc1nonc1C)C(=O)c1cnccn1  -6.24%
19. O=C(O)C(F)(F)F.O=C([C@H]1CC[C@@H]2[C@@H](CCN2Cc2nccs2)O1)N1CCCCO1  -6.039%
20. CC(Cc1ccco1)NS(=O)(=O)N1CCCCC1 (centres undefined)  -4.951%
21. CC(C)c1cc(NC(=O)CN2CCc3cncnc3C2)on1  -4.855%
22. CC(C(=O)O)N1CCc2onc(-c3ccc4c(c3)OCO4)c2C1 (centres undefined)  -4.68%
23. CC(C)CCN(C(=O)Nc1cccc(C(=O)N(C)C)c1)C1CC1  -4.492%
24. CN(C(=O)c1ccc(NC(=O)c2cc[nH]n2)cc1)C1CCCCC1  -4.101%
25. Cc1nc(CNC(=O)Nc2ccc(N(C)C)nc2)sc1C  -4.03%
26. CCCN(CC(=O)NC)C(=O)c1ccc(-c2ccsc2)nc1C  -3.974%
27. CC(C)c1noc(C2CCCN2C(=O)CN2CCc3ccccc32)n1 (centres undefined)  -3.468%
28. CN(C)c1ccc(NC(=O)NCc2cccs2)cn1  -3.387%
29. CCN(CC(=O)NC)C(=O)Cc1csc(C(C)C)n1  -3.04%
30. CCc1ocnc1C(=O)N1CCN(c2nncc3ccccc23)CC1  -2.931%
31. CN1CCCN(C(=O)c2nc3c(o2)CN(C(=O)c2cccnc2)C3)CC1.O=C(O)C(F)(F)F.O=C(O)C(F)(F)F  -2.795%
32. CCCN1CCCN(c2ccc(-n3ccc(C)n3)nn2)CC1  -2.54%
33. CC(C)C1CCCN1C(=O)c1ccc(-n2ncc(C#N)c2N)cc1 (centres undefined)  -2.457%
34. CC(C)(C)c1n[nH]cc1CNCC1CCN(CC(F)(F)F)C1.Cl (centres undefined)  -2.373%
35. CCc1ccc(C(NC(=O)CN(C)S(C)(=O)=O)C(C)(C)C)o1 (centres undefined)  -2.175%
36. Cc1cccc(-c2[nH]ncc2CNCC2CCN(CC(C)O)CC2)c1 (centres undefined)  -2.172%
37. N#Cc1ccc(C(=O)N(C2CC2)C2CC(=O)NC2=O)cc1 (centres undefined)  -1.854%
38. CCc1cc(N(C)Cc2nonc2C)nc(N2CCOCC2)n1  -1.429%
39. CNC(=O)CN(C)C(=O)Cc1csc(C(C)C)n1  -0.57%
40. CCN(CC(=O)N(C)C)C(=O)c1cc(-c2cccc(Cl)c2)no1  -0.1751%
41. CC(O)CN1CCC(CNCc2c[nH]nc2C(C)(C)C)CC1 (centres undefined)  -0.09307%
42. COCCN1CC(Nc2nc(C(C)C)nc3c2cnn3C)CC1=O (centres undefined)  0.2406%
43. CNc1cc(N2CCCC2CNCc2c[nH]nc2C(C)(C)C)ncn1 (centres undefined)  0.4855%
44. COCCn1cc(NCc2c[nH]nc2C(C)(C)C)cn1  0.5813%
45. Cc1cc(=O)n(C)cc1NC(=O)Cc1cc(F)ccc1F  0.6087%
46. CC(C)c1cc(NC(=O)CN2CCc3ccccc3C2)on1  0.7279%
47. CCCc1nc(C)cc(N2CCNC(C(=O)NCc3cccnc3)C2)n1 (centres undefined)  0.7849%
48. CC(C)NC(=O)[C@H]1C[C@@H]2[C@@H](C1)OCCN2Cc1nccs1.O=C(O)C(F)(F)F  0.8743%
49. CCC(CO)NC(=O)Nc1cc(F)ccc1SCC(F)F (centres undefined)  1.4%
50. CS(=O)(=O)N1C[C@H]2CCCN(Cc3nccs3)[C@H]2C1.O=C(O)C(F)(F)F  1.749%
51. Cc1nnc2n1CCN(CC(=O)Nc1cc(C(C)C)no1)C2  1.962%
52. CCCNC(=O)c1nc2c(o1)CN(C(=O)CN(C)C)C2  2.652%
53. N#Cc1cnn(-c2ccc(C(=O)Nc3ccccn3)cc2)c1N  2.958%
54. CCC(=O)Nc1cc(Br)cn(C)c1=O  3.06%
55. O=C(O)C(F)(F)F.O=C(O)C(F)(F)F.O=S(=O)(NCC1OCCc2cn(Cc3ccccn3)nc21)C1CC1 (centres undefined)  3.652%
56. CC(C)c1cc(NC(=O)CN2CCCC(Cn3cncn3)C2)on1 (centres undefined)  3.767%
57. CC(C)(C)c1n[nH]cc1CNCC1CCN(C2CC2)C1.Cl (centres undefined)  3.787%
58. Cc1nnc(NC(=O)NCc2cccnc2N(C)C)s1  4.263%
59. Cc1nc(-c2cc(F)c3c(c2)CC(CN)O3)c[nH]1 (centres undefined)  4.344%
60. CN(C)CC(=O)N1Cc2nc(C(=O)NCc3ccccc3)oc2C1  4.563%
61. CN1CCC2(CC1)CN(Cc1ccc(C3CCCCO3)o1)CCCN2C (centres undefined)  6.017%
62. CN(C)CCN1CCc2c(nnn2C)C1COCc1ccccc1.O=C(O)C(F)(F)F.O=C(O)C(F)(F)F (centres undefined)  6.935%
63. CN1CCN(C(=O)c2nc3c(o2)CN(C(=O)c2cccnc2)C3)CC1.O=C(O)C(F)(F)F.O=C(O)C(F)(F)F  7.797%
64. CNC(=O)C(CC(C)C)NC(=O)c1cccc(-c2nc(C)cs2)c1 (centres undefined)  8.267%
65. CC(C)N1CCC(CNCc2c[nH]nc2C(C)(C)C)C1 (centres undefined)  9.105%
66. Cc1csc(-c2ccc(NC(=O)N3CCOCC3)cc2)n1  9.555%
67. CC(CNC(=O)Nc1ccc(N(C)C)nc1)Cn1cccn1 (centres undefined)  10.01%
68. Cc1cn2c(n1)C(CNCc1cnn3ccccc13)CCC2 (centres undefined)  10.2%
69. Cc1ccccc1-c1noc(C2CC(C(C)C)=NO2)n1 (centres undefined)  10.38%
70. CCOc1ccc(CNC(=O)N(C)Cc2ncnn2C)cc1C  11.45%
71. COc1ccc(Cl)cc1CCNC(=O)N(C)CC1CCOC1 (centres undefined)  11.56%
72. Cc1cc2nc(CO[C@H]3CN(C(=O)C4CC4)C[C@H]3F)[nH]c2cc1C  14.86%
73. O=C(c1ccc(F)cc1)N(CCCO)S(=O)(=O)c1cccs1  17.63%
74. COC(=O)c1cccc(NS(=O)(=O)c2cnc(NC(C)=O)s2)c1  20.99%
75. O=C(CCn1cccn1)N1CC[C@@H](c2ccc3ccccc3c2)[C@H](O)C1  28.28%
76. N#Cc1cnn(-c2ccc(C(=O)N(C3CCCCC3)C3CC3)cc2)c1N  50.38%
77. COCCN1CCC(CNCc2c[nH]nc2C(C)(C)C)CC1  88.21%
78. CN1CCCN(C(=O)c2nc3c(o2)CN(S(C)(=O)=O)C3)CC1  89.92%
79. CC(C)CCN(C(=O)c1ccc(-n2ncc(C#N)c2N)cc1)C1CC1  92.49%
80. CCCN(CC(=O)NC)C(=O)c1ccc(-c2nc(C)cs2)cc1  92.57%
81. Cc1ccc(-c2n[nH]cc2CNCC2CCN(CC(C)O)CC2)cc1 (centres undefined)  92.7%
82. CCc1cc(N(C)Cc2nonc2C)nc(N(C)C)n1  93.32%
83. CCN1CCC(CNCc2c[nH]nc2C(C)(C)C)C1.Cl (centres undefined)  95.83%
84. CN(C)C(=O)[C@@H]1CC[C@@H]2[C@@H](CCN2Cc2nccs2)O1.O=C(O)C(F)(F)F  98.79%
85. CN(C)c1ccc(NC(=O)NCc2cccnc2N(C)C)cn1  100.5%
86. COc1ncccc1CNC(=O)Nc1ccc(N(C)C)nc1  102.4%
87. CN(C)CC(=O)N1Cc2nc(C(=O)N3CCCN(C)CC3)oc2C1  106%
88. CN(C)CCN1CCC(CNCc2c[nH]nc2C(C)(C)C)CC1  106%
89. CN(C(=O)c1ccc(-n2ncc(C#N)c2N)cc1)C1CCCC1  106.6%
90. CCCN(CC(=O)N(C)C)C(=O)c1ccc(-c2nc(C)cs2)cc1  106.6%
91. CNC(=O)C1CCN(CC(=O)Nc2cc(C(C)C)no2)CC1  108.1%
92. CN(C)C(=O)[C@@H]1C[C@@H]2[C@@H](CCN2Cc2nccs2)O1.O=C(O)C(F)(F)F  111.2%
93. CCN(CC)C(=O)c1ccc(-n2ncc(C#N)c2N)cc1  113.8%
94. CC(C)c1cc(NC(=O)CN2CCC(C(N)=O)CC2)on1  115.1%
95. CNC(=O)CN(C)C(=O)c1ccc(-c2nc(C)cs2)cc1  115.5%
96. CC(C1CC1)N(C)C(=O)c1ccc(-n2ncc(C#N)c2N)cc1 (centres undefined)  117.6%
97. Cc1cc(-c2cc(F)ccc2C(=O)O)nc(C2CCCCN2C(C)C)n1 (centres undefined)  125.8%
98. Cc1cc(-c2ccccc2C(=O)O)nc(C2CCCN(C(C)C)C2)n1 (centres undefined)  128.4%
99. CCN(CC(=O)N(C)C)C(=O)c1ccc(-c2nc(C)cs2)cc1  133.8%
